Inconclusive results are not listed. Calls of active or inactive are those of the source. Unless noted, calls come from the whole dose curve; as a rule, active = well fitted curve in the direction sought with a large enough effect in the repeat runs; inconclusive = weak or mixed curves; inactive = no such curve, though single readings can be large; an effect the other way counts as inactive or inconclusive.
How the values were obtained:
[1] = qHTS assay to identify small molecule antagonists of the estrogen related receptor signaling pathway with the pleiotropic PPARgamma coactivator (PGC) from Tox21 10K library - cell viability counter screen (AID 1224840; active = well fitted cell-killing curve with a large enough effect in the repeat runs, not every such curve was filed as active; note: nearly all actives have a fitted effect of over 40% in size)
Summary of the method: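 Cell viability is measured by CellTiter-Fluor fluorescence in PGC/ERR cells that receive compounds after a 6-hour attachment period and are then incubated 17.5 hours at 37 C.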

[2] = qHTS assay to identify small molecule antagonists of the estrogen related receptor signaling pathway with the pleiotropic PPARgamma coactivator (PGC) from Tox21 10K library (AID 1224841; call rule not given here; note: series mostly up to about 92 µM; actives are mostly falling curves and most rising ones were filed inactive; nearly all actives have a fitted effect of over 50% in size)
Summary of the method: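 Cells stably carrying the PGC/ERR reporter, seeded at 2,000 per well, received pin-transferred compounds 6 h post-plating. Exposure lasted 18 h at 37 C. Signal: One-Glo luminescence.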

[3] = qHTS assay to identify small molecule agonists of the estrogen related receptor signaling pathway with the pleiotropic PPARgamma coactivator (PGC) from Tox21 10K library (AID 1224842); note: nearly all actives have a fitted effect of over 15% in size
Summary of the method: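 PGC/ERR reporter cells (NTP line) were seeded 2,000 per well, rested 6 h at 37 C/5% CO2, then pin-dosed with compounds in DMSO for 18 h at 37 C; luciferase read by One-Glo luminescence after 30 min at room temperature.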

[4] = target: Thyrotropin receptor (Homo sapiens) (UniProt P16473); experiment: qHTS assay to identify small molecule agonists of the thyroid stimulating hormone receptor (TSHR) signaling pathway (AID 1224843; calls by dose curve; note: nearly all actives have a fitted effect of over 45% in size)
Summary of the method: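 Compounds are titrated over 15 concentrations, in triplicate, onto TSHR-HEK293 cells seeded at 800/well. Plates sit 30 min at room temperature before cAMP-d2 and anti-cAMP cryptate are added; signal is read after a further hour.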

[5] = qHTS assay to identify small molecule agonists of the hypoxia (HIF-1) signaling pathway - cell viability counter screen (AID 1224844; calls by dose curve; note: nearly all actives have a fitted effect of over 50% in size)
Summary of the method: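 Viability counter screen: HRE-bla ME-180 cells plated 5 hrs before compound addition, treated 17 hrs at 37C and 5% CO2, then CellTiter-Glo added after the FRET reporter read; luminescence after 30 min.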

[6] = qHTS assay to identify small molecule agonists of H2AX (AID 1224845; active = well fitted activation curve with a large enough effect in the signal ratio in the repeat runs, not every such curve was filed as active; the % refers to the signal ratio)
Summary of the method: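 Wild-type CHO-K1 cells plated overnight, then exposed 3 hr at 37C to compounds at 15 concentrations (0.76% DMSO). Lysed, then HTRF anti-pH2AX(S139)-cryptate/anti-H2AX-d2 detection after 24 hr at room temperature; emissions 665 and 620 nm.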

[7] = qHTS assay to identify small molecule agonists of the hypoxia (HIF-1) signaling pathway (AID 1224846; active = well fitted activation curve with a large enough effect in the signal ratio in the repeat runs, not every such curve was filed as active; the % refers to the signal ratio)
Summary of the method: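 Agonist mode reporter screen. ME-180 cells stably expressing bla under HRE control received test compounds in DMSO for 17 hrs (37C, 5% CO2), and beta-lactamase activity was then detected with the CCF4-AM FRET substrate.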

[8] = qHTS assay to identify small molecule agonists of H2AX - cell viability counter screen (AID 1224847; calls by dose curve; note: top concentration of the series differs between compounds; nearly all actives have a fitted effect of over 30% in size)
Summary of the method: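 Counter-screen for viability: CellTiter-Glo ATP luminescence read after 3 h compound treatment (15-point titration, 0.76% DMSO final) of CHO-K1 cells at 37C, with 30 min room-temperature reagent incubation.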

[9] = qHTS assay to identify small molecule antagonists of the estrogen related receptor (ERR) signaling pathway from Tox21 library (AID 1224848); note: nearly all actives have a fitted effect of over 50% in size
Summary of the method: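 First, 2,000 ERR cells per well were plated and held 6 h at 37 C/5% CO2. Next, compounds in DMSO were pinned in and left 18 h at 37 C. Finally, ONE-Glo was added and luminescence read after 30 min at room temperature.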

[10] = qHTS assay to identify small molecule agonists of the estrogen related receptor (ERR) signaling pathway from Tox21 library (AID 1224849; calls by dose curve; note: nearly all actives have a fitted effect of over 15% in size)
Summary of the method: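 Quantitative HTS in agonist format: NTP ERR cell line, compounds transferred in DMSO after 6 h plating, 18 h incubation at 37 C, ONE-Glo luminescence endpoint.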

[11] = qHTS RealTime-Glo MT Cell Viability Assay in HepG2 cells - 24 hour (AID 1224867); note: nearly all actives have a fitted effect of over 50% in size
Summary of the method: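 HepG2 cells were seeded at 600 cells/well together with NanoLuc luciferase and a cell-permeant prosubstrate, preincubated 5 h at 37 C/5% CO2, then pin-dosed with compounds in DMSO. Nonlytic luminescence from viable cells was read at each time point.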

[12] = qHTS RealTime-Glo MT Cell Viability Assay in HEK293 cells - 32 hour (AID 1224868)
Summary of the method: (§1)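 HEK293 cells were seeded at 600 cells/well together with NanoLuc luciferase and cell-permeant prosubstrate, preincubated 5 h at 37 C/5% CO2, then given compound in DMSO by pintool. Luminescence from viable-cell prosubstrate reduction was read repeatedly over 40 h.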

[13] = A CellTox Green Cytotoxicity Assay to monitor cytotoxicity in HEK293 cells - 0 hour (AID 1224869); note: nearly all actives have a fitted effect of over 50% in size
Summary of the method: (§2)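 Dead-cell fluorescence measured kinetically: asymmetric cyanine dye, HEK293, 600 cells/well, 5 h settle, 23 nL cpd/DMSO, 37 C, reads 0–40 h every 8 h.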

[14] = qHTS RealTime-Glo MT Cell Viability Assay in HepG2 cells - 40 hour (AID 1224870); note: nearly all actives have a fitted effect of over 50% in size
Summary of the method: (§3)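 HepG2 cells mixed with RealTime-Glo MT reagents (NanoLuc plus cell-permeant prosubstrate) were seeded at 600 cells/well, incubated 5 h at 37 C/5% CO2, then pinned with compounds in DMSO; nonlytic luminescence tracked viability during 40 h treatment.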

[15] = A CellTox Green Cytotoxicity Assay to monitor cytotoxicity in HEK293 cells - 40 hour (AID 1224871); note: nearly all actives have a fitted effect of over 45% in size
Summary of the method: as §2

[16] = qHTS RealTime-Glo MT Cell Viability Assay in HEK293 cells - 16 hour (AID 1224872)
Summary of the method: as §1

[17] = qHTS RealTime-Glo MT Cell Viability Assay in HepG2 cells - 8 hour (AID 1224873); note: nearly all actives have a fitted effect of over 55% in size
Summary of the method: as §3

[18] = qHTS RealTime-Glo MT Cell Viability Assay in HEK293 cells - 40 hour (AID 1224874); details: RealTime-Glo luminescence; max response: active compounds read low; note: nearly all actives have a fitted effect of over 50% in size
Summary of the method: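 600 HEK293 cells per well, dispensed already mixed with RealTime-Glo MT reagents. Compound dosing came 5 h later. The same wells were read for luminescence at 0, 8, 16, 24, 32 and 40 h of exposure at 37 C.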

[19] = A CellTox Green Cytotoxicity Assay to monitor cytotoxicity in HEK293 cells - 24 hour (AID 1224875); note: series mostly up to about 77 µM; nearly all actives have a fitted effect of over 45% in size
Summary of the method: as §2

[20] = target: Nuclear receptor subfamily 1 group I member 3 (Homo sapiens) (UniProt Q14994); experiment: qHTS assay to identify small molecule agonists of the constitutive androstane receptor (CAR) signaling pathway (AID 1224839);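 note: HepG2 cells stably carrying human CAR and a CYP2B6 luciferase reporter; series mostly up to about 92 µM; nearly all actives have a fitted effect of over 15% in size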
Summary of the method: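 Luminescent ONE-Glo read-out after 24 hr, 37 C exposure of double-stable HepG2-CYP2B6-hCAR reporter cells to a 15-point compound series, in the presence of 0.75 uM PK11195 (final).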
% is set by controls: 0 for no effect and ±100 for the full control effect.

Chain of Thyrotropin receptor (Homo sapiens) (P16473 whole entry, looked up): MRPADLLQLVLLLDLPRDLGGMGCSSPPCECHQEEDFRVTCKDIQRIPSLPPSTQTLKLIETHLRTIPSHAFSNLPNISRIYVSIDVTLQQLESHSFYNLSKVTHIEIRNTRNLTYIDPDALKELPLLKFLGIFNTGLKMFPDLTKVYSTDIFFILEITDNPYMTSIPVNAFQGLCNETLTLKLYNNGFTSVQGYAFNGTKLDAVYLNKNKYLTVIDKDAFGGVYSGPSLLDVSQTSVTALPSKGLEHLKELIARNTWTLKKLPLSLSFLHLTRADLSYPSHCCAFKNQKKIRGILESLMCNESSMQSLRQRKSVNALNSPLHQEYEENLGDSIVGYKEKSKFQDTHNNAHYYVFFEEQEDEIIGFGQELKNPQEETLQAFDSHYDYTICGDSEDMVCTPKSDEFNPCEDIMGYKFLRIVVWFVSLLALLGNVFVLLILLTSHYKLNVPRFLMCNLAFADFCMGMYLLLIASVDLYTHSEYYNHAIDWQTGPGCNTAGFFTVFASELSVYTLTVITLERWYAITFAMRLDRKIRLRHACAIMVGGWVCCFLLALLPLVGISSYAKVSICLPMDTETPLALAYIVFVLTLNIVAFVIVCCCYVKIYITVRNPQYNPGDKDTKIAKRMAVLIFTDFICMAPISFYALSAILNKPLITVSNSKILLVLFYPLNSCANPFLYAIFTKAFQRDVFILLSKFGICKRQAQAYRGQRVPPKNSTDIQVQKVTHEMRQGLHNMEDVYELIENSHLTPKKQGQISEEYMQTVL
Chain of Nuclear receptor subfamily 1 group I member 3 (Homo sapiens) (Q14994 whole entry, looked up): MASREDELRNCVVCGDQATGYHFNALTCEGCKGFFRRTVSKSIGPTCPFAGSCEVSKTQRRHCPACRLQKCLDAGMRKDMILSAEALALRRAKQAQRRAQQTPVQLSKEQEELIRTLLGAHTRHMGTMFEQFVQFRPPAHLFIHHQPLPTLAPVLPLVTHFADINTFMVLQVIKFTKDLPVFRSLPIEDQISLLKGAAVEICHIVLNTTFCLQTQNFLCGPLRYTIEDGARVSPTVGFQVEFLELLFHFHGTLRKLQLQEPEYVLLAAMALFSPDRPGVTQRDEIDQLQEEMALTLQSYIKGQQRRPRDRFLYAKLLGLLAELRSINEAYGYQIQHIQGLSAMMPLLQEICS

CCCCOC(=O)C(C)OC(=O)CCC (stereo unspecified)
inactive: outcome [1] | Potency [2] | outcome [3] | outcome [4] | outcome [5] | outcome [6] | outcome [7] | Potency [8] | Potency [9] | outcome [10] | outcome [11] | Potency [12] | Potency [13] | outcome [14] | Potency [15] | Potency [16] | outcome [17] | max response [18] 13%

CC(=O)/C=C/c1ccco1
inactive: outcome [1] | Potency [2] | outcome [3] | outcome [4] | outcome [5] | outcome [6] | outcome [7] | Potency [8] | Potency [9] | outcome [10] | outcome [11] | Potency [12] | Potency [13] | outcome [14] | Potency [15] | Potency [16] | outcome [17] | max response [18] 7.79% | Potency [19]

C=CCOCC(CO)(COCC=C)COCC=C
inactive: outcome [1] | Potency [2] | outcome [3] | outcome [4] | outcome [5] | outcome [6] | outcome [7] | Potency [8] | Potency [9] | outcome [10] | outcome [11] | Potency [12] | Potency [13] | outcome [14] | Potency [15] | Potency [16] | max response [18] 0.319% | Potency [19]

CC(=O)OCC(=O)[C@@]1(O)[C@H](OC(C)=O)C[C@H]2[C@@H]3CCC4=CC(=O)C=C[C@]4(C)[C@@]3(F)[C@@H](O)C[C@@]21C
inactive: Potency [20] | outcome [1] | outcome [6] | outcome [7] | Potency [8] | outcome [11] | Potency [12] | Potency [13] | outcome [14] | Potency [15] | Potency [16] | outcome [17] | max response [18] 3.94% | Potency [19]

CCN(CCO)c1cccc(C)c1
inactive: outcome [1] | Potency [2] | outcome [3] | outcome [4] | outcome [5] | outcome [6] | outcome [7] | Potency [8] | Potency [9] | outcome [10] | outcome [11] | Potency [12] | Potency [13] | outcome [14] | Potency [15] | Potency [16] | max response [18] 6.86% | Potency [19]

Cc1ncc([N+](=O)[O-])n1CC(O)CCl (stereo unspecified)
inactive: outcome [1] | Potency [2] | outcome [3] | outcome [4] | outcome [5] | outcome [6] | outcome [7] | Potency [8] | Potency [9] | outcome [10] | outcome [11] | Potency [12] | Potency [13] | outcome [14] | Potency [15] | Potency [16] | outcome [17] | max response [18] 3.64% | Potency [19]

CC(C)CCC(=O)CCC(C)C
inactive: outcome [1] | Potency [2] | outcome [3] | outcome [4] | outcome [5] | outcome [6] | outcome [7] | Potency [8] | Potency [9] | outcome [10] | outcome [11] | Potency [12] | Potency [13] | outcome [14] | Potency [15] | Potency [16] | outcome [17] | max response [18] 1.42% | Potency [19]

CC(Cl)COP(=O)(OCC(C)Cl)OCC(C)Cl (stereo unspecified)
inactive: outcome [1] | Potency [2] | outcome [3] | outcome [4] | outcome [5] | outcome [6] | outcome [7] | Potency [8] | Potency [9] | outcome [10] | outcome [11] | Potency [12] | Potency [13] | outcome [14] | Potency [15] | Potency [16] | outcome [17] | max response [18] -0.188% | Potency [19]

FC(F)(F)c1ccc(Cl)cc1Cl
inactive: outcome [1] | Potency [2] | outcome [3] | outcome [4] | outcome [5] | outcome [6] | outcome [7] | Potency [8] | Potency [9] | outcome [10] | outcome [11] | Potency [12] | Potency [13] | outcome [14] | Potency [15] | Potency [16] | outcome [17] | max response [18] 6.78%

CCOc1ccc(NC(=O)OC(C)C)cc1OCC
inactive: Potency [20] | outcome [1] | outcome [5] | outcome [6] | Potency [8] | outcome [11] | outcome [14] | Potency [15] | Potency [16] | outcome [17] | Potency [19]

CCCCCCCCC(=O)OCC
inactive: outcome [1] | Potency [2] | outcome [3] | outcome [4] | outcome [5] | outcome [6] | outcome [7] | Potency [8] | Potency [9] | outcome [10] | outcome [11] | Potency [12] | Potency [13] | outcome [14] | Potency [15] | Potency [16] | outcome [17] | max response [18] 9.15% | Potency [19]

NC(Cc1c[nH]c2ccccc12)C(=O)O (stereo unspecified)
inactive: outcome [1] | outcome [4] | outcome [5] | outcome [6] | outcome [7] | Potency [8] | outcome [11] | Potency [12] | Potency [13] | outcome [14] | Potency [15] | Potency [16] | outcome [17] | max response [18] 13.4%

From PubChem BioAssay (Tox21)
